The nature of assay [1]: STM_H9_OrnCyssISnorm_ratio: Stemina devTOX quickPredict H9 human embryonic stem cell (hESC)-based Assay for Ornithine (ORN):Cystine (CYSS) Ratio (AID 2283714). The procedure, abridged: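 Ratio of internal-standard-normalized ornithine to cystine, measured by UPLC-HRMS in spent media from the last 24 h. H9 cells kept pluripotent, dosed 72 h with daily media and compound renewal; DMSO 0.1% serves as baseline.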

Assay [2] in a line: CEETOX_H295R_MTT_cell_viability: Viability Assessment in the CeeTox HT-H295R MTT Assay (AID 2283718; active = hit-call score of the fitted dose curve at least 0.9, where 1 is the maximum; inactive = score below 0.9;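 for AC50: curve fitted both ways so AC50 may mark viability loss or gain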). An outline of the steps: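 MTT reduction (0.5 mg/ml, 4 h at 37 C; absorbance at 570 and 650 nm) gave viability as background-corrected percent change versus controls. H295R cells had 48 h forskolin (10 uM) prestimulation, then 48 h chemical exposure at 0.1% DMSO.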
Assay [3] is described as follows: Tanguay_ZF_120hpf_ActivityScore_legacy: (Legacy) Oregon State University Tanguay Lab 120 Hour Post-fertilization zebrafish Assay Score for Activity (AID 2283742).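 For AC50: dechorionated Tropical 5D wild-type zebrafish embryos held singly per well.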 An outline of the steps: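 Binary scoring of mortality and morphology by brightfield at 24 and 120 hpf, summarised into one activity score from 18 components relative to DMSO. Wild-type Tropical 5D zebrafish, chorion removed at 4 hpf, static exposure 6–120 hpf, 28 °C.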

The target of assay [4] is Luciferin 4-monooxygenase (Photinus pyralis) (UniProt P08659). Put plainly: CCTE_Simmons_QuantiLum_inhib_2: CCTE's Firefly Luciferase Inhibition Assay, Simmons Lab (AID 2283767). The procedure, abridged:
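Eight-point titrations of each chemical, 5 nM–87.5 uM final in 0.5% DMSO, were run in three biological replicates against recombinant luciferase for 30 min at 37C. Bioluminescence signal loss, read on reagent injection, gave the inhibition endpoint.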

Assay [5] relates to Thyroperoxidase (TPO), gene 445522. Put plainly: CCTE_Simmons_GUA_TPO: CCTE's Guaiacol Assay for Thyroperoxidase (TPO) Inhibition, Simmons Lab (AID 2283750). The procedure, abridged:
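Porcine thyroid microsomes (25 ug) in 200mM potassium phosphate, preincubated 30 s at 37C with compound (8 concentrations, 5 nM–87.5 uM) and 35mM guaiacol; 1mM H2O2 starts reaction. Absorbance change at 450nm over first 80 s; loss of signal versus DMSO, three replicates.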

Assay [6] relates to chicken Androgen Receptor (AR), gene 422165. Nature of the assay: ATG_chAR_XSP1: Attagene TRANS-FACTORIAL Multi-Species (XSP1) HepG2 Assay for chicken Androgen Receptor (AR) (AID 2283768). The procedure, abridged: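 Reporter mRNA read by RT-PCR with fluorescent labelling and capillary electrophoresis 24 h after chemical dosing of transiently transfected HepG2 cells. Chicken AR-Gal4 chimera, partially stimulated with 3 nM 6-alpha-fluorotestosterone; activity fitted upward relative to DMSO.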

The nature of assay [7]: ArunA_CellTiter_hNC: Viability Assessment in the ArunA Biomedical's Oris Neural Crest (hNC) Cell Migration Assay (AID 2283752). The protocol: ArunA_CellTiter_hNC is a cell-based, single-readout assay that uses human H9-derived embryonic neural crest stem cells (hNC). Measurements were taken 72 hours after chemical dosing in a 96-well plate.ArunA_CellTiter_hNC is an assay component measured from the ArunA_CellTiter_hNC assay. It is designed to make measurements of viability, a form of viability reporter, as detected with fluorescence intensity signals by HCS Fluorescent Imaging technology. Data from the assay component ArunA_CellTiter_hNC was analyzed at the endpoint, ArunA_CellTiter_hNC, in the positive analysis fitting direction relative to DMSO as the negative control and baseline of activity. […]
To assess the hNP and hNC migration and cell titer endpoints, 60,000 cells per well were plated onto Matrigel in basal growth medium with LIF and bFGF in a 96-well plate format. […] Cell viability in the detection zone was quantitated using a Flexstation3 microplate reader (ex494 nm/em 517 nm). Corresponding cell titer endpoints were assessed for the hNP and hNC cells using the Promega CellTiter Aqueous One Solution Cell Proliferation Assay (Cat no. G3581; CellTiter 96). Finally, to gain insight into the mechanisms by which cells migrate into the detection zone, Ki-67 expression was quantified for 10 additional chemicals in the hNP and hNC systems. […]

Assay [8] in a line: ArunA_CellTiter_hNP: Viability Assessment in the ArunA Biomedical's Oris Neural Crest (hNC) Cell Migration Assay (AID 2283753). An outline of the steps: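 Viability read with CellTiter 96 Aqueous One after 72 h chemical exposure of human hNP1 neuroprogenitors, which were plated on Matrigel in LIF/bFGF medium 16 h beforehand. Endpoint fitted in positive direction relative to DMSO.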

The nature of assay [9]: ArunA_Migration_hNP: ArunA Biomedical's Oris Neuroprogenitor (hNP) Cell Migration Assay (AID 2283754). The procedure, abridged: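 Readout is calcein-AM fluorescence (ex494/em517) of cells migrating into the detection zone, relative to DMSO. hNP1 cells (H9-derived) grown on Matrigel behind stoppers 16 h, then stoppers pulled and chemical applied 72 h; cytochalasin D as control.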

Assay [10] is described as follows: ArunA_Migration_hNC: ArunA Biomedical's Oris Neural Crest (hNC) Cell Migration Assay (AID 2283755). An outline of the steps:
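Calcein-AM fluorescence (ex494 nm/em 517 nm) in the stopper-defined detection zone quantifies migration of hNC cells after 72 h chemical exposure; 60,000 cells/well plated on Matrigel with LIF and bFGF, 16 h pre-incubation. DMSO baseline.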

Results filed as inconclusive are left out. Some structures have more than one record in an assay (separate samples or runs), and their calls can disagree. Active and inactive are the calls of the source. Rule for the calls, unless noted: active = hit-call score of the fitted dose curve at least 0.9, where 1 is the maximum; inconclusive = response in the unintended direction; inactive = score below 0.9.

Sequence of Luciferin 4-monooxygenase (Photinus pyralis) (P08659 whole entry, looked up): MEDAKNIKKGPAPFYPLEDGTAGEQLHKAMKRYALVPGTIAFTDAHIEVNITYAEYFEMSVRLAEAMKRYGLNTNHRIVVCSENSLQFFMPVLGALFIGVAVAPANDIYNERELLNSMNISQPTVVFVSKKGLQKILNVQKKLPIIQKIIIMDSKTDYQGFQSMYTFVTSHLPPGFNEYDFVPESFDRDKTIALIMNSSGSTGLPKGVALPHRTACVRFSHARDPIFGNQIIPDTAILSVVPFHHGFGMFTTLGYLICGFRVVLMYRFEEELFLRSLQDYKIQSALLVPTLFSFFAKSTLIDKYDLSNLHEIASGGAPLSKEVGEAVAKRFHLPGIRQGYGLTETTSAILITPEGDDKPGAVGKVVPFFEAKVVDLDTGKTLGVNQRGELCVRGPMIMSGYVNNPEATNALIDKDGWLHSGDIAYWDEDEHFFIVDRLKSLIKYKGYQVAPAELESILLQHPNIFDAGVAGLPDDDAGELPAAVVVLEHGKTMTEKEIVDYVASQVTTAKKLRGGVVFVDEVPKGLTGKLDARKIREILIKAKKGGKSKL

For `CCC(C)c1cc([N+](=O)[O-])cc([N+](=O)[O-])c1O` (stereo unspecified), the outcome in assay [1] was inactive.

`CCSC(=O)N(CC)C1CCCCC1`: the AC50 (commonly the concentration giving half of the maximal activity seen) in [1] is 35.2 µM (active). Moreover, the result in [2] was inactive.

As for `Cc1cccc(C)c1N`, the outcome in [2] was inactive.

As for `Cc1cc(-c2ccc(N)c(C)c2)ccc1N`, in [2], the compound was called inactive.

On to `O=NN(c1ccccc1)c1ccccc1`, for which the result in assay [1] and in assay [3] was inactive.

As for `C1CC2OC2CC1C1CO1` (stereo unspecified), in assay [1], the AC50 was 66.1 µM (active).

With `CCCCCCCCCC[N+](C)(C)CCCCCCCCCC`, the AC50 in assay [1] was 1.94 µM (active). Also, in assay [4], the result was inactive.

For the compound `Nn1cnnc1`, in [1], the result was inactive.

On to `CO/C=C(/C(=O)OC)c1ccccc1COc1cccc(C(F)(F)F)n1`, for which the result in assay [1] was inactive. The AC50 in [3] is 28.7 µM (active).

With `CCOCCOC(C)=O`, the result in assay [2] was inactive.

As for `C=CC(N)=O`, the outcome in assay [2] and in assay [3] was inactive.

Regarding `Cc1cc2c3c(c1)C(c1ccccc1)=N[C@@H](NC(=O)c1ccncc1)C(=O)N3CC2`, the result in assay [2] was inactive.

Take `Clc1ccc(C(c2ccccc2Cl)C(Cl)(Cl)Cl)cc1` (stereo unspecified): the AC50 in assay [1] was 69.9 µM (active). Further, the call in [2] and in [3] was inactive.

For the compound `CCCCCCOC(=O)c1ccccc1C(=O)OCCCCCC`, the AC50 in [1] was 3.69 µM (active). In assay [2], the AC50 was 25.5 µM (active) and the result was inactive.

As to `NS(=O)(=O)C(F)(F)C(F)(F)C(F)(F)C(F)(F)C(F)(F)C(F)(F)C(F)(F)C(F)(F)F`, the result in assay [2] was inactive.

Take `Cc1cc(O)ccc1Cl`: the result in assay [1], in assay [2] and in assay [3] was inactive.

In the case of `CCOP(=S)(OCC)SCSC(C)(C)C`, in assay [2], the compound was called inactive.

For `Clc1ccc(C(Cl)(Cl)Cl)cc1`, the AC50 in assay [1] was 86.5 µM (active). For the same compound, in [4], the call was inactive.

As for `CCNc1nc(NC(C)C)nc(SC)n1`, the figures for the AC50 in [1] and in [3] were 33.3 µM (active) and 76.9 µM (active), respectively. Moreover, the call in assay [2] was inactive.

In the case of `c1cc2ccc3cccc4ccc(c1)c2c34`, the call in [2] was inactive.

As to `CCC(=O)O[C@H]1CC[C@H]2[C@@H]3CCC4=CC(=O)CC[C@]4(C)[C@H]3CC[C@]12C`, the AC50 in assay [1] is 28.6 µM (active); in assay [2], 82 µM (active). Also, the outcome in assay [3] and in assay [4] was inactive.

As for `Nc1ccc(-c2ccc(N)cc2)cc1`, in assay [2], the call was inactive.

For the compound `CCCCCCCCOC(=O)c1ccccc1C(=O)OCCCCCCCC`, the outcome in assay [1], in [2] and in assay [4] was inactive.

In the case of `ClC1=C(Cl)[C@]2(Cl)[C@@H]3[C@H]4C[C@H]([C@@H]5O[C@H]45)[C@@H]3[C@@]1(Cl)C2(Cl)Cl`, the AC50 in assay [1] was 72.4 µM (active); in [2] it was 4.96 µM (active).

On to `CC1=C2C[C@H]3[C@@H](CC=C4C[C@@H](O)CC[C@@]43C)[C@@H]2CC[C@]12O[C@@H]1C[C@H](C)CN[C@H]1[C@H]2C`, for which the result in [1] and in assay [2] was inactive.

Turning to `C=CC(=O)NCNC(=O)C=C`, in assay [1], the AC50 was 73.2 µM (active).

For `Sc1ccccc1`, the result in [1] and in assay [4] was inactive.

In the case of `Cc1ccccc1O`, the compound was classed as inactive in assay [3].

Take `N#Cc1ccc(N(CC(N)=O)CC(F)(F)F)cc1C(F)(F)F`: the compound was classed as inactive in assay [2] and in assay [3].

`c1ccc(-c2ccccc2)cc1`: in [4], the call was inactive.

As to `CCC(C)(c1ccc(O)cc1)c1ccc(O)cc1`, the AC50 in assay [3] is 49.3 µM (active); in assay [5], 189 µM (active). Further, in assay [4], the call was inactive.

Take `Cc1ccccc1CO[C@@H]1C[C@@]2(C(C)C)CC[C@]1(C)O2`: the result in assay [2] and in [4] was inactive.

On to `CN(C)CCO`, for which the outcome in assay [3] was inactive.

For `C[C@]12CCC(=O)C=C1CC[C@@H]1[C@@H]2CC[C@]2(C)C(=O)CC[C@@H]12`, the call in assay [2], in assay [4] and in [6] was inactive. For the same compound, the AC50 in assay [3] is 67.7 µM (active); in assay [6], 0.0535 µM (active).

On to `O=C(O)C(F)(F)C(F)(F)C(F)(F)C(F)(F)C(F)(F)C(F)(F)C(F)(F)C(F)(F)C(F)(F)F`, for which the compound was called inactive in assay [2] and in [4].

With `Cc1ccc(O)c(C)c1`, the compound was called inactive in assay [2], in [3] and in [4].

With `Oc1ccc(Cl)cc1Cl`, the result in assay [2] and in [3] was inactive.

With `O=C(O)C(F)(F)C(F)(F)C(F)(F)C(F)(F)C(F)(F)C(F)(F)C(F)(F)C(F)(F)F`, the compound was classed as inactive in [3] and in assay [4].

As to `Oc1c(Cl)c(Cl)c(Cl)c(Cl)c1Cl`, the outcome in [2] and in assay [4] was inactive. For the same compound, the AC50 in assay [3] is 1.03 µM (active).

Take `CC#Cc1cc(C)nc(Nc2ccccc2)n1`: the compound was classed as inactive in [2] and in [3].

With `CC(C)(O)C(=O)Nc1ccc([N+](=O)[O-])c(C(F)(F)F)c1`, the AC50 in assay [3] is 20.3 µM (active).

For `CC(C)(c1ccccc1)c1ccc(O)cc1`, the call in assay [4] was inactive.

`O=C(N[C@H]1CN2CCC1CC2)c1cc2ccoc2cn1`: the result in [3] was inactive.

On to `ClC1=C(Cl)[C@]2(Cl)[C@@H]3[C@@H]4C[C@@H]([C@H]5O[C@@H]45)[C@@H]3[C@@]1(Cl)C2(Cl)Cl`, for which the outcome in assay [3] was inactive.

As for `CCCCCCCCCc1ccc(O)cc1`, in assay [4], the compound was called inactive.

With `O=S(=O)(O)C(F)(F)C(F)(F)C(F)(F)C(F)(F)F`, the compound was classed as inactive in assay [3].

On to `COS(=O)(=O)OC`, for which the compound was classed as inactive in assay [4].

`Oc1ccc(C(c2ccc(O)cc2)(C(F)(F)F)C(F)(F)F)cc1`: the AC50 was 9.41 µM (active) in [7], 12.2 µM (active) in [8], 24.6 µM (active) in assay [9] and 9.68 µM (active) in assay [10]. For the same compound, the result in assay [4] and in assay [6] was inactive.

Values taken from PubChem BioAssay (EPA / NIEHS).
